Screening data: PubChem, Broad Institute
A selection: hits, their analogues and other compounds. The true share with any hit is near 6.7%.
T cruzi growth-1: inhibitors of T. cruzi proliferation; inhibition, % at 8.34 µM; AID 624255; actives 5.9% (n = 77,000); T. cruzi beta-gal in NIH3T3, GalScreen luminescence, 90 h;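 active = mean inhibition above about 93%, with at least 55% of replicates each passing it, limit read from the data, passing the limit was not always enough; inconclusive = only one of those two conditions holds; inactive = neither condition holds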
Pf Dd2 inh: blocks growth of Plasmodium falciparum Dd2 parasites; P. falciparum Dd2 growth, SYBR Green, 72 h; active compounds read low; activity change, % at 10 µM; actives 2.3% (n = 94,000); in the data active = activity change below about -80%; inconclusive = no clear call, values can overlap the other calls
C diff growth: blocks growth of Clostridium difficile. Clostridium difficile clinical isolate growth, OD600, 24 h; active compounds read low. growth activity, negative = inhibition, % at 16 µg/mL (by protocol). actives 0.25% (n = 86,000);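 active = mean growth activity at or below -80% and every replicate also at or below -80%; inconclusive = mean at or below -80% but some replicate above -80%; inactive = mean growth activity above -80%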;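 also: 0% = DMSO wells and -100% = levofloxacin 16 µg/mL wells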
T cruzi growth-2: blocks T. cruzi growth in NIH3T3 host cells; shares compounds with T cruzi growth-1; T. cruzi beta-gal in NIH3T3, GalScreen luminescence, 90 h; inhibition, % at 8.35 µM; actives 72% (n = 5,600); AID 651739;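 active = mean replicate inhibition above about 95% and at least 55% of replicates individually reaching it, limit read from the data; inconclusive = only one of the two criteria is met; inactive = neither criterion is met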
T cruzi growth-3: Trypanosoma cruzi proliferation inhibition; shares compounds with T cruzi growth-1; inhibition, % at 2.09 µM; T. cruzi beta-gal in NIH3T3, GalScreen luminescence, 90 h; AID 651740; actives 21% (n = 5,600);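 active = mean inhibition above about 95%, with at least 55% of replicates also reaching it, limit read from the data; inconclusive = meets just one of the two conditions; inactive = meets neither condition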;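 also: plate controls were neutral control median for no effect and positive control median for full effect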
3T3 cytotox: NIH/3T3 (mouse) viability loss | AID 651742 | cytotoxicity (signal decrease), % at 8.35 µM | actives 14% (n = 5,600) | NIH/3T3 viability, CellTiter-Glo ATP luminescence, 90 h | shares compounds with T cruzi growth-1;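 active = mean signal decrease across replicates above about 35% based on untreated-well scatter, with enough replicates individually passing, limit read from the data; inconclusive = no rule stated though some were filed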;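 also: 0% = median of neutral control wells and 100% = median of positive control wells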
3T3 cytotox 2: NIH/3T3 (mouse) viability loss; inhibition, % at 24.9 µM; actives 56% (n = 5,600); NIH/3T3 viability, CellTiter-Glo ATP luminescence, 90 h; shares compounds with T cruzi growth-1;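 active = mean loss of cell viability signal at or above a set limit, and enough replicates individually reaching it; inconclusive = meets only the mean limit or only the replicate share; inactive = meets neither condition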;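 also: 0% = median of neutral control wells and 100% = median of positive control wells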
Numbers without * were called inactive; ? = inconclusive; nt = no result shown.

SMILES	T cruzi growth-1	Pf Dd2 inh	C diff growth	T cruzi growth-2	T cruzi growth-3	3T3 cytotox	3T3 cytotox 2
C[C@H](CO)N1C[C@H](C)[C@H](CN(C)Cc2ccc(C(F)(F)F)cc2)Oc2c(NC(=O)c3ccc(-c4nccs4)cc3)cccc2C1=O	?	-70	nt	108*	87	12	-10
C[C@H](CO)N1C[C@H](C)[C@@H](CN(C)Cc2ccc(Cl)c(Cl)c2)Oc2ccc(NC(=O)NC3CCCCC3)cc2C1=O	7	9	4	nt	nt	nt	nt
Cc1cccc(S(=O)(=O)N[C@H]2CC[C@@H](CCNC(=O)CCN3CCCCC3)O[C@H]2CO)c1	-13	-5	1	nt	nt	nt	nt
OC[C@H]1[C@H](c2ccc(C#CC3CC3)cc2)[C@@H]2CN(CCC(F)(F)F)CCCCN12	90	-68	33	nt	nt	nt	nt
COc1ccc(CNC(=O)C[C@H]2C[C@H]3c4cc(NS(C)(=O)=O)ccc4O[C@H]3[C@H](CO)O2)cc1	27	12	2	nt	nt	nt	nt
CC(C)NC(=O)N1CCCCN2[C@H](CO)[C@@H](c3ccc(C#Cc4ccccc4)cc3)[C@@H]2C1	101*	8	32	107*	91	30	105*
N#C[C@H]1[C@H](c2ccc(C#CC3CCCCC3)cc2)[C@@H](CO)N1S(=O)(=O)c1ccccc1	92	-79	-12	nt	nt	nt	nt
C[C@H](CO)N1C[C@H](C)[C@@H](CN(C)Cc2ccc(C(F)(F)F)cc2)OCCCC[C@H](C)Oc2ccc(N(C)C)cc2C1=O	108*	-20	19	111*	95	-8	97*
O=C(c1cnccn1)N1CC[C@@H]2[C@@H](CO)Nc3ccc(-c4ccccc4F)cc3[C@@H]21	98	-21	-3	nt	nt	nt	nt
C[C@H](CO)N1C[C@H](C)[C@H](CN(C)Cc2ccccc2)OCc2ccccc2-c2ccccc2C1=O	32	-15	nt	nt	nt	nt	nt
CC(C)(O)C#Cc1ccc([C@H]2[C@H](CO)N3CCCCN(C(=O)c4ccc(F)cc4)C[C@@H]23)cc1	122*	-94*	12	?	-11	13	20
Cc1ccc(S(=O)(=O)Nc2ccc3c(c2)C(=O)N(C)[C@H]2CC[C@@H](CC(=O)O)O[C@@H]2CO3)cc1	-27	11	-3	nt	nt	nt	nt
N#C[C@@H]1[C@@H](c2ccc(/C=C/c3ccccc3)cc2)[C@@H](CO)N1C(=O)C1CCCC1	26	26	5	nt	nt	nt	nt
Cc1noc(C)c1NC(=O)Nc1ccc2c(c1)C(=O)N([C@@H](C)CO)C[C@@H](C)[C@@H](CN(C)S(=O)(=O)c1ccc(Cl)cc1)OCCCC[C@@H](C)O2	72	-69	nt	nt	nt	nt	nt
C[C@@H]1CN([C@@H](C)CO)S(=O)(=O)c2ccc(C3=CCCCC3)cc2O[C@@H]1CN(C)Cc1ccncc1	102*	-44	-8	99*	92	?	78*
CN(C)C(=O)c1ccc(-c2ccc([C@H]3[C@@H](C#N)N(C(=O)C4CCCCC4)[C@H]3CO)cc2)cc1	?	-39	-3	7	29	23	27*
CCCC(=O)Nc1ccc2c(c1)C(=O)N(C)[C@H]1CC[C@H](CC(=O)NCCN3CCCCC3)O[C@H]1CO2	-22	16	-5	nt	nt	nt	nt
C[C@H](CO)N1C[C@H](C)[C@@H](CN(C)C)Oc2ncc(C#CC3CCCCC3)cc2C1=O	-3	-40	-6	nt	nt	nt	nt
C[C@@H]1CCCCO[C@@H](CN(C)S(=O)(=O)c2ccccc2)[C@@H](C)CN([C@@H](C)CO)C(=O)c2cc(NS(=O)(=O)c3ccccc3)ccc2O1	-16	-30	nt	nt	nt	nt	nt
C[C@@H]1CN([C@H](C)CO)C(=O)c2cc(NS(=O)(=O)c3ccc(F)cc3)ccc2O[C@@H](C)CCCCO[C@@H]1CN(C)Cc1ccncc1	nt	-32	-5	nt	nt	nt	nt
CN1C(=O)c2cc(NC(=O)c3ccc(C(F)(F)F)cc3)ccc2OC[C@@H]2O[C@@H](CC(=O)NC3Cc4ccccc4C3)CC[C@H]21	100*	-12	36	106*	49	?	43*
COc1ccc(CN(C)C[C@@H]2Oc3ccc(NC(=O)NC(C)C)cc3CC(=O)N([C@@H](C)CO)C[C@@H]2C)cc1	nt	5	19	nt	nt	nt	nt
